Experimental data as given in PubChem BioAssay (NCI).
About 83,000 compounds went through this panel and 20% of them were active in at least one assay; those are over-represented in the sample as a whole.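 Cells were grown in 96-well plates and exposed to the test compound at a single concentration for 48 hours; results are reported as percent growth, with values below 10 considered active.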 The source made the active and inactive calls.

How the values were obtained:
Experiment in all cases: NCI-60 one-dose screen, 48 h (100 = growth as untreated, 0 = no growth, -100 = all killed)
Details in all cases: 10 µM unless noted
[1] = test system: DU-145 prostate
[2] = test system: K-562 leukemia
[3] = test system: MALME-3M melanoma
[4] = test system: MDA-MB-231 breast
[5] = test system: RXF 393 renal
[6] = test system: SF-268 CNS
[7] = test system: SF-295 CNS
[8] = test system: SF-539 CNS
[9] = test system: UACC-257 melanoma
[10] = test system: M14 melanoma
[11] = test system: HCT-15 colon
[12] = test system: HT29 colon
[13] = test system: SNB-75 CNS
[14] = test system: SNB-19 CNS
[15] = test system: U251 CNS
[16] = test system: PC-3 prostate
[17] = test system: SK-MEL-5 melanoma
[18] = test system: UACC-62 melanoma
[19] = test system: SK-MEL-28 melanoma

Measured: growth

CN1CCN(CCOc2ccc(-c3cnc4c(-c5ccccc5F)cnn4c3)cc2)CC1
active: [2] -50.3% | [3] 7.94% | [9] -7.9% | [10] -80.3% | [11] 3.14% | [12] -38% | [15] 2.35% | [18] -10.7%
inactive: [1] 60.9% | [4] 29.2% | [5] 50% | [6] 63.9% | [7] 65% | [8] 51.3% | [13] 120% | [14] 69.1% | [16] 32.4% | [17] 35% | [19] 59.5%

Cc1ccccc1-c1nc(C(Cl)Cl)nc2cc(-c3ccccc3)nn12
inactive: [1] 57.8% | [2] 52.2% | [3] 86.2% | [4] 44.9% | [6] 88.1% | [7] 81.6% | [8] 76.3% | [9] 107% | [10] 94% | [11] 36.1% | [12] 13.7% | [14] 69.8% | [15] 47.2% | [16] 62% | [17] 86.4% | [18] 74.4% | [19] 97.3%
active: [5] 3.45% | [13] 8.7%

N#C/C(=C\c1ccc(-c2ccc(Br)cc2)o1)c1nc(-c2cccs2)cs1
inactive: [1] 100% | [2] 97% | [3] 101% | [4] 89.3% | [5] 107% | [6] 102% | [7] 100% | [8] 93.8% | [9] 102% | [10] 95.8% | [11] 98.8% | [12] 105% | [13] 97% | [14] 95.1% | [15] 99.3% | [16] 95.9% | [17] 99.6% | [18] 86.2% | [19] 99.1%

CC1(C)C(=O)/C(=C\c2ccco2)C[C@]2(C)[C@H]3CC[C@@H]4[C@@H](C(=O)/C=C/c5ccco5)CC[C@@]4(C)[C@]3(C)CC[C@@H]12
active: [3] 1.28% | [17] -49.9%
inactive: [1] 75.2% | [2] 85.6% | [4] 56% | [5] 101% | [6] 78.7% | [7] 100% | [8] 97.5% | [9] 16.8% | [10] 23.9% | [11] 79.6% | [12] 75.7% | [13] 68.1% | [14] 46.8% | [15] 50.7% | [16] 80.4% | [18] 12.5% | [19] 32.1%

CN1CCN(CCOc2ccc(-c3cnc4c(-c5cccc(F)c5)cnn4c3)cc2)CC1
inactive: [1] 71.8% | [3] 60.6% | [4] 47.7% | [5] 66.3% | [6] 80.4% | [7] 79.6% | [8] 70.6% | [9] 67.1% | [13] 88.1% | [14] 83.9% | [15] 46.6% | [16] 51.2% | [17] 72% | [18] 78.3% | [19] 92.1%
active: [2] -33.6% | [10] 2.02% | [11] 2.6% | [12] 4.57%

CC1(C)CC[C@]2(C(=O)NCCNCCN)CC[C@]3(C)C(=CC[C@@H]4[C@@]5(C)CCC(=O)C(C)(C)[C@@H]5CC[C@]43C)[C@@H]2C1
active: [2] -47.9% | [3] -65% | [4] 6.83% | [10] -63.4% | [12] -2.78% | [15] -69.7% | [18] -89.3%
inactive: [1] 32.5% | [5] 50.1% | [6] 72.7% | [7] 96.7% | [8] 76.5% | [9] 92.8% | [11] 27% | [13] 69.8% | [14] 56.1% | [16] 40.9% | [17] 87.6% | [19] 38.6%

N#CC1=C(N)Oc2ccc3ccccc3c2C1c1ccccc1 (stereo not given)
active: [7] 4.96% | [13] -16.3%
inactive: [1] 51.2% | [2] 14.9% | [3] 42.3% | [4] 47% | [5] 23.3% | [6] 52.2% | [8] 11.4% | [9] 61.7% | [10] 13.6% | [11] 19.5% | [12] 17.7% | [14] 29.5% | [15] 32.5% | [16] 40.6% | [17] 25.7% | [18] 18.6% | [19] 54.6%

O=C1c2cccc3cccc(c23)C(=O)N1CC#Cc1ccc2c3c(cccc13)C(=O)N(CCO)C2=O
inactive: [1] 88.6% | [2] 95.1% | [3] 100% | [4] 66.9% | [5] 85.1% | [6] 78.9% | [7] 98.7% | [8] 90.8% | [9] 94.2% | [10] 84.8% | [11] 82.1% | [12] 96.5% | [13] 69.9% | [14] 96.3% | [15] 93.1% | [16] 84.8% | [17] 90.8% | [18] 93.1% | [19] 112%

C=C(C)[C@@H]1CC[C@]2(CN)CC[C@]3(C)[C@H](CC[C@@H]4[C@@](C)(CCCN)[C@H](C(=C)C)CC[C@]43C)[C@@H]12
inactive: [1] 94.8% | [3] 80.2% | [4] 92.8% | [5] 79% | [6] 79.9% | [7] 101% | [8] 90.4% | [9] 99.7% | [10] 75.2% | [11] 62.8% | [12] 17.9% | [13] 79.8% | [14] 89.5% | [15] 74% | [16] 71.5% | [17] 88.3% | [18] 100% | [19] 100%
active: [2] 1.94%

Cc1nc([P+](c2ccccc2)(c2ccccc2)c2ccccc2)c(Sc2sc(-c3ccccc3)nc2[P+](c2ccccc2)(c2ccccc2)c2ccccc2)o1
inactive: [1] 19.7% | [4] 14.2% | [5] 26.7% | [6] 18.2% | [8] 22.3% | [10] 15.5% | [11] 30.2% | [14] 16.2% | [15] 14.3% | [18] 19.2% | [19] 54.5%
active: [2] 9.67% | [3] 6.38% | [7] 1.87% | [9] 8.5% | [12] 4.54% | [13] -3.87% | [16] 3.44% | [17] -17.1%

N#C/C(=C\c1ccc(-c2ccc(F)cc2)o1)c1nc(-c2ccco2)cs1
inactive: [1] 104% | [2] 95.9% | [3] 98.1% | [4] 88.7% | [5] 116% | [6] 106% | [7] 102% | [8] 98.7% | [9] 106% | [10] 102% | [11] 84.5% | [12] 98.7% | [13] 88.9% | [14] 101% | [15] 97.3% | [16] 93.3% | [17] 92.8% | [18] 87.1% | [19] 114%

CC(C)(C)n1cc(-c2ccnc(NCCCNS(=O)(=O)c3ccc(Cl)cc3)c2)c(-c2cccc(F)c2)n1
active: [11] 9.66%
inactive: [1] 87% | [2] 24.8% | [3] 73.8% | [4] 81.6% | [5] 72% | [6] 86.6% | [7] 68.2% | [8] 75% | [9] 93.1% | [10] 77.7% | [12] 27.6% | [13] 76.5% | [14] 80% | [15] 61.7% | [16] 49.7% | [17] 70.7% | [18] 84.6% | [19] 89.4%

NC1=C(C/C(N)=N\O)C(c2ccccc2Cl)c2c(ccc3ccccc23)O1 (stereo not given)
inactive: [1] 106% | [2] 22.8% | [3] 58.5% | [4] 86.9% | [5] 86.4% | [6] 82.2% | [7] 66.7% | [8] 83.6% | [9] 96.1% | [10] 59.8% | [11] 47.7% | [12] 97.1% | [13] 75.2% | [14] 86.8% | [15] 91.3% | [16] 74.2% | [17] 86.8% | [18] 52.2% | [19] 80.2%

C#Cc1cccc(NC(=O)C2CCCN(C(=O)CCl)C2)c1 (stereo not given)
active: [3] 3.83% [8.25 µM]
inactive: [1] 102% [8.25 µM] | [2] 20.2% [8.25 µM] | [4] 81.5% [8.25 µM] | [5] 67% [8.25 µM] | [6] 78.3% [8.25 µM] | [7] 85.4% [8.25 µM] | [8] 79.9% [8.25 µM] | [9] 79.7% [8.25 µM] | [10] 20.6% [8.25 µM] | [11] 25.2% [8.25 µM] | [12] 83.9% [8.25 µM] | [13] 91.9% [8.25 µM] | [14] 85.7% [8.25 µM] | [15] 72% [8.25 µM] | [16] 96.2% [8.25 µM] | [17] 19.4% [8.25 µM] | [18] 44.2% [8.25 µM] | [19] 102% [8.25 µM]

Brc1cnc2[nH]cc(-c3nnc(-c4ccccc4)o3)c2c1
inactive: [1] 57.9% | [2] 73.3% | [3] 78.9% | [4] 63% | [5] 26.8% | [6] 81.2% | [7] 85.8% | [8] 89.6% | [9] 112% | [10] 76.6% | [11] 55% | [12] 74.8% | [13] 66.3% | [14] 79.5% | [15] 74.6% | [16] 77.9% | [17] 80.4% | [18] 66.9% | [19] 90.9%
